# Compound activity (PubChem BioAssay)
# ALOX12 inh: blocks human arachidonate 12S-lipoxygenase | purified 12hLO, xylenol orange hydroperoxide absorbance | Potency, µM (series often up to 108 µM), without a hit: top-dose activity change, negative = inhibition, most hits filed as inhibitors | actives 1.1% (n = 580,000); note: potency is the fitted concentration of half-maximal effect
# Target sequence (P18054 whole entry, looked up): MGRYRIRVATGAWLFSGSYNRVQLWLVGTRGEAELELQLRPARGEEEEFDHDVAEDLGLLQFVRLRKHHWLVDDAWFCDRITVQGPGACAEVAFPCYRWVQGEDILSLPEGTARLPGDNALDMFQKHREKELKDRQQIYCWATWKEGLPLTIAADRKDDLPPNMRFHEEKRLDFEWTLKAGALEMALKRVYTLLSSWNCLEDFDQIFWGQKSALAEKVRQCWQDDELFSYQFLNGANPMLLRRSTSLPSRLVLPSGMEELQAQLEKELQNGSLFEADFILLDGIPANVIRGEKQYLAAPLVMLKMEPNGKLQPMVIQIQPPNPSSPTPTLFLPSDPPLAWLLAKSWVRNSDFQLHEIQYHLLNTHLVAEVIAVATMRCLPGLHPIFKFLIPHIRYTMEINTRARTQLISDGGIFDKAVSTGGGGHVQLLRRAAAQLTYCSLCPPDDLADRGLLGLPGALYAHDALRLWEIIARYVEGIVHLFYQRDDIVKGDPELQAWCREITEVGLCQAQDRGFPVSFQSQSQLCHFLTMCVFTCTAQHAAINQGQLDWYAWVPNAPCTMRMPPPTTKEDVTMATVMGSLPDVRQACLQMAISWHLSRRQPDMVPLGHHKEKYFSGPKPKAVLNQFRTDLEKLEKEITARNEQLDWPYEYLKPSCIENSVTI
#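 Purified human 12hLO at 150 nM in 25 mM Hepes, 0.01% Triton X-100, pH 7.0, preincubated 15 min at room temperature with compound. Reaction started with 40 uM arachidonic acid, 30 min at room temperature. Hydroperoxide measured by Fe-xylenol orange, 573/405 nm absorbance ratio.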
# TDP1 cell CPT: growth inhibition of DT40 Tdp1-/-;hTDP1 cells with camptothecin (screen for TDP1 inhibitors); chicken DT40 Tdp1-/-;hTDP1 cells + 20 nM CPT, ATP luminescence, 48 h; Potency, µM (doses to about 46.2 µM), without a hit: top-dose activity change, negative = growth inhibition, hits mostly inhibitors; actives 12% (n = 420,000); note: potency is the fitted concentration of half-maximal effect; nearly all actives have a fitted effect of over 55% in size
#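 Cell growth measured by CellTiter-Glo luminescence after a minimum 48 h, 37 C compound exposure with 20 nM CPT in Tdp1-knockout DT40 cells stably expressing hTDP1, seeded 400/well; qHTS titration format.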
# HT1080 IDH1KD tx: HT-1080 IDH1 knockdown cell toxicity (counter line); HT-1080 IDH1 knockdown viability, ATP luminescence, 48 h; Potency, µM (titrated, usually from 46.1 µM), inactives show at the top dose activity, negative = toxicity, most hits filed as cytotoxic; actives 2% (n = 360,000);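 note: potency is the fitted concentration of half-maximal effect; 0% = DMSO wells and -100% = cell-free medium wells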
#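 Using the IDH1-knockdown HT-1080 line run in the same batch and compound series as the NT line, viability after 48 h at 37 °C was determined by CellTiter-Glo luminescence and expressed as % activity.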
# TDP1 cell noCPT: qHTS for Inhibitors of human tyrosyl-DNA phosphodiesterase 1 (TDP1): qHTS in cells in absence of CPT. actives 15% (n = 420,000). AID 686978, 2013. DT40 Tdp1-/- hTDP1 cells, no CPT, ATP luminescence, 48 h. Potency, µM (doses to about 46.2 µM), without a hit: at the top dose activity change, negative = growth inhibition, usual class: inhibitors; note: potency is the fitted concentration of half-maximal effect; nearly all actives have a fitted effect of over 55% in size
#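 Readout: luminescence from CellTiter-Glo after 30 min in the dark at RT. Cells: DT40 Tdp1-/- with stable hTDP1, 400/well. Exposure: compounds alone, ≥48 hr, 37 °C.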
# IL1B secr inh: inflammasome signaling inhibition, IL-1 beta readout | THP-1 LPS/ATP IL-1B secretion, AlphaLISA, 16 h; hits give low values | activity change, % at 57.5 µM | actives 4.7% (n = 360,000) | AID 743279; in the data active = activity change below about -50%; inconclusive = mostly about -30% to -49%
#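 Secreted IL-1B measured by AlphaLISA bead assay after 16 h compound exposure of THP-1 cells; compounds (final up to 57.5 uM) added 1 h before LPS (250 ng/mL) and ATP (1.25 mM) stimulation; lower signal means less secretion.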
# HT1080NT lethal: kills 2HG-producing HT-1080-NT fibrosarcoma cells. HT-1080-NT fibrosarcoma viability, CellTiter-Glo ATP luminescence, 48 h. Potency, µM (doses to about 46.1 µM), for the others: at the highest dose activity, negative = less viability, hits mostly cytotoxic. actives 1.6% (n = 360,000);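 note: NT is the 2HG producing partner of a matched IDH1 knockdown line; potency is the fitted concentration of half-maximal effect; 0% = DMSO-treated cells and -100% = media-only wells without cells; nearly all actives have a fitted effect of over 55% in size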
#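 Toxicity toward the 2HG-producing NT line was scored as %Activity, normalised to DMSO and no-cell wells, from CellTiter-Glo luminescence after 48 hours' treatment.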
# Numbers without * were called inactive; u = inconclusive; x = no result given; ! = repeats disagree; [ ] = remark or other dose. The sample as a whole holds a higher share of hits than the screen did. Unless noted, calls come from the whole dose curve; as a rule, active = well fitted curve in the direction sought with a large enough effect; inconclusive = small, poorly fitted or top-dose-only effect, or another doubt; inactive = no such curve, though single readings can be large; an effect the other way counts as inactive or inconclusive. Unless noted, % is set by controls: 0 for no effect and ±100 for the full control effect.
SMILES,ALOX12 inh,TDP1 cell CPT,HT1080 IDH1KD tx,TDP1 cell noCPT,IL1B secr inh,HT1080NT lethal
Cc1ccccc1CN1C(=O)CN=C(c2ccccc2)c2cc(Cl)ccc21,-14.6%,u,x,18.4µM*,x,x
C=CCNC(=O)c1c(N)n(Cc2ccco2)c2nc3ccccc3nc12,u,7.31µM*,u,14.6µM*,-14.2,u
Cc1ccc2c(c1)c(=O)c1c3n2CCN(CC2CO2)C3CC1 (stereo not drawn),-13.5%,18.4µM*,-2.6%,u,4.7,-20.6%
CC(=O)O[C@H]1C[C@H](O[C@H]2[C@@H](O)C[C@H](O[C@H]3[C@@H](O)C[C@H](OC4CC[C@@]5(C)C(CC[C@@H]6[C@@H]5CC[C@]5(C)[C@@H](C7=CC(=O)OC7)[C@@H](O)C[C@]65O)C4)O[C@@H]3C)O[C@@H]2C)O[C@H](C)[C@H]1O[C@@H]1O[C@H](CO)[C@@H](O)[C@H](O)[C@H]1O (stereo partly drawn),10.7%,3.35µM*,x,2.37µM*,x,x
CC(=O)N1Cc2cnnn2-c2ccccc2C1C#N (stereo not drawn),5.9%,-1.0%,12.4%,4.4%,4.9,16.4%
COc1ccc2c(c1)c(C(=O)OCC(=O)N(C)C)c(C)n2C1CC1,-17.7%,x,x,x,x,x
Cc1ccc(NC(=O)N2CCN(c3cc(-c4noc(C)n4)ccc3C)CC2)c(F)c1,-16.5%,u,x,16.4µM*,x,x
O=C1OCCC1Sc1ncccc1Cl (stereo not drawn),22.9%,x,x,x,x,x
COC[C@H]1OC(=O)c2coc3c2[C@@]1(C)C1=C(C3=O)[C@H]2CCC(=O)[C@@]2(C)C[C@H]1OC(C)=O,x,9.44µM*,x,u,x,x
COc1ccccc1CNC(=O)[C@H]1CN2CC[C@H]1C[C@@H]2Cn1cc(C2(O)CCCC2)nn1,15.4%,x,x,x,x,x
O=C1/C(=C\c2ccc(F)cc2)N2CCC1CC2,-25.9%,x,x,x,x,x
Cc1nc(-c2ccc(N(C)C)cc2)cc([C@H]2CN3CC[C@H]2C[C@@H]3CNC(=O)C2CC2)n1,73.8%[176 µM],x,x,x,x,x
CC(C)NC(=O)NC[C@H]1C[C@@H]2CCN1C[C@@H]2CN(C)c1ccccc1,41.6%[176 µM],x,x,x,x,x
CCCCCCCCCCCCCCCC[N+](C)(C)C,u,2.31µM*,u,1.84µM*,-14.2,11.6µM*
CC12CCC3C(CCC4=CC(=O)CCC43C)C1CCC2=O (stereo not drawn),-28.2%,x,x,x,x,x
C#C[C@H]1CN2CC[C@H]1C[C@@H]2CNCc1ccc(F)c(F)c1,49.1%[176 µM],x,x,x,x,x
COC[C@H]1OC(=O)c2coc3c2[C@@]1(C)C1=C(C3=O)C2CCC(=O)[C@@]2(C)C[C@H]1OC(C)=O (stereo partly drawn),u,1µM*,u,0.631µM*,x,u
COC(=O)C1=C(c2ccc(OC(F)(F)F)cc2)C[C@@H]2CC[C@H]1N2C(=O)NCCO,28.2%,-13.2%,10.3%,-25.8%,5.7,19.4%
O=C(NCc1ccccc1)[C@H]1CN2CCC1C[C@@H]2Cn1cc(C2(O)CCCCC2)nn1 (stereo partly drawn),22.6%[176 µM],x,x,x,x,x
CC(C)(C)n1nnnc1C(C1CC1)N1CCC2(CC1)C(=O)NCN2c1ccccc1 (stereo not drawn),u,u,0.8%,16.4µM*,-20.7,17.1%
Nc1c(C(=O)NCCc2ccccc2)c2nc3ccccc3nc2n1CCN1CCOCC1,-14.1%,20.6µM*,u,16.4µM*,-86.2*,17.8µM*
Nc1c(C(=O)OCc2ccccc2)c2nc3ccccc3nc2n1Cc1cccs1,0.0%,u,u,u,-90.1*,u
COc1ccc([C@H]2C[C@@H](O)[C@@H](O)[C@@H]2NCC2CCCC2)cc1,0.7%[176 µM],x,x,x,x,x
N#Cc1cccc(NC(=O)NC[C@H]2C[C@@H]3CCN2C[C@@H]3CN2CCN(c3ccccn3)CC2)c1,7.6%,x,x,x,x,x
Fc1cccc(CC2CCOC3(CCNCC3)C2)c1 (stereo not drawn),20.7%,x,x,x,x,x
SMILES,ALOX12 inh,TDP1 cell CPT,HT1080 IDH1KD tx,TDP1 cell noCPT,IL1B secr inh,HT1080NT lethal
Cc1[nH]n(-c2ccccc2)c(=O)c1C(C[N+](=O)[O-])c1ccccc1Cl (stereo not drawn),-12.8%,20.6µM*,-6.4%,29.1µM*,13.9,-8.9%
CC(C)NC(=O)N1[C@H]2CC[C@@H]1c1cnc(-c3ccc(F)cc3)nc1C2,12.5%,x,x,x,x,x
CC1=C(O)C(=O)C=C2C1=CC=C1C2(C)CCC2(C)C3CC(C)(C(=O)O)CCC3(C)CCC12C (stereo not drawn),4.47µM*,1.3µM*,1.64µM*,1.03µM*,-57.0*,4.61µM*
O=C(NCCN1CCOCC1)c1ccc(Cl)nc1Cl,-11.3%,-8.4%,-1.7%,-1.7%,-9.2,-7.0%
Cc1ccc(-n2nnnc2C2(NC(C)C)CCCCC2)cc1,4.6%,x,x,x,x,x
O=c1[nH]c(=S)[nH]c(O)c1N=Nc1ccc2c(c1)OCCO2,-16.3%,14.6µM*,-14.2%,25.9µM*,-14.2,-11.9%
CN(C)C(=O)N1CCC2(CC1)NCc1ccccc1-n1ccnc12,38.0%,x,x,x,x,x
CCCCn1c(=O)c(C(=O)Nc2ccc(C)cn2)c(O)c2ccccc21,x,13µM*,8.4%,9.2µM*,13.9,3.5%
Fc1cccc(-c2ccc3c(c2)CN(C(=S)NCCc2ccccc2)Cc2cnnn2-3)c1,-17.6%,u,-22.4%,u,-57.4*,u
Cc1cc(C)c(OCC(=O)Nc2cccc(NC(=O)c3ccco3)c2)c(Br)c1,-0.6%,23.1µM*,u,13µM*,-54.9*,u
CCOC(=O)c1ccc(N2C(=O)c3n[nH]c(-c4cccs4)c3C2c2ccc(OC)cc2OC)cc1 (stereo not drawn),-19.2%,23.1µM*,x,20.6µM*,x,x
COc1ccc(-c2cc([C@H]3CN4CC[C@H]3C[C@@H]4CNC(=O)CCCC(=O)O)n(C)n2)cc1,28.2%,x,x,x,x,x
O=C1CN=C(c2ccc(Cl)cc2)c2oc3ccccc3c2N1,0.0%,2.8%,-13.8%,0.4%,84.2,-15.1%
Cc1nc(N2CCN(Cc3ccccc3)CC2)nc2c1C(=O)CC(C)C2 (stereo not drawn),0.0%,18.4µM*,-19.3%,16.4µM*,0.0,-4.1%
CNC(=O)Oc1cccc(-c2cn3cc(OC(=O)NC)ccc3n2)c1,4.6%,u,-9.2%,20.6µM*,14.2,-12.4%
ClC1=C(Cl)[C@]2(Cl)[C@@H]3[C@H]4C[C@H]([C@@H]5O[C@H]45)[C@@H]3[C@@]1(Cl)C2(Cl)Cl,x,-8.3%,x,u,x,x
COC(=O)C1=C(c2ccc(OC(F)(F)F)cc2)C[C@@H]2CC[C@H]1N2C(=O)N1CCC(C)CC1,1.9%,6.51µM*,u,5.8µM*,0.0,u
